In the supplement of paper PMC8975748:
Structures can show the parent of a compound that is named as a salt.

Test system: Saccharomyces cerevisiae BY4741 SeMeCo community
Experiment: z-score of subpopulation abundance vs DMSO median, subpopulation auxotrophic for M; higher = larger share of this subpopulation than in DMSO controls
Details: 10 µM; 24 h; SM minimal medium; subpopulation (auxotrophy): M
Description: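 Fluorescent four-plasmid SeMeCo (self-establishing metabolically cooperating S. cerevisiae BY4741 community; plasmids pH-mRuby2, pL-mWasabi, pU-eCFP, pM-TagRFP657) was grown 24 h in minimal SM medium with each Selleck FDA-approved drug at 10 µM in 384-well plates. Cells were fixed and imaged by high-content confocal microscopy. For each auxotrophic subpopulation (and the prototroph), a z-score gives the deviation from the DMSO vehicle-control population median.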

Compound | z-score of subpopulation abundance
CCc1cccc2c3c([nH]c12)C(CC)(CC(=O)O)OCC3 (stereo not given) [Etodolac] | -0.55
CC[C@@H]1/C=C(\C)C[C@H](C)C[C@H](OC)[C@H]2O[C@@](O)(C(=O)C(=O)N3CCCC[C@H]3C(=O)O[C@H](/C(C)=C/[C@@H]3CC[C@@H](O)[C@H](OC)C3)[C@H](C)[C@@H](O)CC1=O)[C@H](C)C[C@@H]2OC [Ascomycin (FK520)] | 1.34
C[N+]1(C)[C@@H]2C[C@@H](OC(=O)C(O)(c3cccs3)c3cccs3)C[C@H]1[C@@H]1O[C@@H]12 [Tiotropium Bromide hydrate] | 0.04
CN(C)CCC=C1c2ccccc2C=Cc2ccccc21 [Cyclobenzaprine HCl] | 0
CCC[S+]([O-])c1ccc2[nH]c(NC(=O)OC)nc2c1 (stereo not given) [Albendazole Oxide] | -0.33
N[C@@H]1CCCCN(c2c(F)cc3c(=O)c(C(=O)O)cn(C4CC4)c3c2Cl)C1 [Besifloxacin HCl] | -0.11
C=C[C@H]1CN2CC[C@H]1C[C@@H]2[C@@H](O)c1ccnc2ccc(OC)cc12 [Quinidine sulfate] | 1.1
O=C(Nc1ccc(Oc2ccc(Cl)cc2)c(Cl)c1)c1cc(I)cc(I)c1O [Rafoxanide] | -0.29
C[C@@H](O)[C@H]1C(=O)N2C(C(=O)O)=C([C@H]3CCCO3)S[C@H]12 [Faropenem Sodium] | 0.61
CCOC(=O)c1c(CSc2ccccc2)n(C)c2cc(Br)c(O)c(CN(C)C)c12 [Arbidol HCl] | 0.41
CN(Cc1cnc2nc(N)nc(N)c2n1)c1ccc(C(=O)N[C@@H](CCC(=O)O)C(=O)O)cc1 [Methotrexate] | -4.24
CN[C@@H]1[C@H](O[C@H]2[C@H](O[C@H]3[C@H](O)[C@@H](O)[C@H](N=C(N)N)[C@@H](O)[C@@H]3N=C(N)N)O[C@@H](C)[C@]2(O)C=O)O[C@@H](CO)[C@H](O)[C@H]1O [Streptomycin sulfate] | -0.43
COc1cnc(NS(=O)(=O)c2ccc(N)cc2)nc1 [Sulfameter] | 0.05
CO/N=C(\C(=O)N[C@@H]1C(=O)N2C(C(=O)[O-])=C(C[n+]3cccc4c3CCC4)CS[C@H]12)c1csc(N)n1 [Cefpirome sulfate] | 0.51
CNCC[C@@H](Oc1ccccc1C)c1ccccc1 [Atomoxetine HCl] | 0.21
C[C@]12CC[C@@H]3c4ccc(O)cc4CC[C@H]3[C@@H]1CCC2=O [Estrone] | -0.44
Cc1cc(C)nc(NS(=O)(=O)c2ccc(N)cc2)n1 [Sulfamethazine] | 0.92
NC(=O)N/N=C/c1ccc([N+](=O)[O-])o1 [Nitrofural] | 1.2
COc1cccc2c1C(=O)c1c(O)c3c(c(O)c1C2=O)CC(O)(C(=O)CO)CC3OC1CC(N)C(O)C(C)O1 (stereo not given) [Doxorubicin (Adriamycin) HCl] | -6.37
CCOC(=O)C1=C(COCCN)NC(C)=C(C(=O)OC)[C@@H]1c1ccccc1Cl [Levamlodipine] | 5.72

Compound | z-score of subpopulation abundance
CC[C@H]1OC(=O)[C@H](C)[C@@H](O[C@H]2C[C@@](C)(OC)[C@@H](O)[C@H](C)O2)[C@H](C)[C@@H](O[C@@H]2O[C@H](C)C[C@H](N(C)C)[C@H]2O)[C@](C)(O)C[C@@H](C)CN(C)[C@H](C)[C@@H](O)[C@]1(C)O [Azithromycin] | -0.81
O=c1c(-c2ccc(O)cc2)coc2c([C@@H]3O[C@H](CO)[C@@H](O)[C@H](O)[C@H]3O)c(O)ccc12 [Puerarin] | 0.72
CCCCOc1cc(C(=O)OCCN(CC)CC)ccc1N [Oxybuprocaine HCl] | 0.72
Cc1cc(O)c(C(=O)N[C@@H](C(=O)N[C@@H]2C(=O)N3C(C(=O)O)=C(CSc4nnnn4C)CS[C@H]23)c2ccc(O)cc2)cn1 [Cefpiramide sodium] | 0.99
COc1cc(/C=C/C(=O)N2CCN(CC(=O)N3CCCC3)CC2)cc(OC)c1OC [Cinepazide maleate] | 0
COc1cccc(-c2c(C)n(Cc3c(F)cccc3C(F)(F)F)c(=O)n(C[C@H](NCCCC(=O)O)c3ccccc3)c2=O)c1F [Elagolix Sodium] | -0.72
NC12CC3CC(CC(C3)C1)C2 [Amantadine] | -0.63
Clc1ccc(CCC(Cn2ccnc2)Sc2c(Cl)cccc2Cl)cc1 (stereo not given) [Butoconazole nitrate] | -9.08
CCn1cc(C(=O)O)c(=O)c2cc(F)c(N3CCNC(C)C3)c(F)c21 (stereo not given) [Lomefloxacin HCl] | 1.99
CC(=O)OCC1=C(C(=O)O)N2C(=O)[C@@H](NC(=O)CSc3ccncc3)[C@H]2SC1 [Cephapirin Benzathine] | -0.98
CCN(CC)CC#CCOC(=O)C(O)(c1ccccc1)C1CCCCC1 (stereo not given) [Oxybutynin] | -0.18
CCCCC(=O)O[C@H]1CC[C@H]2[C@@H]3CCc4cc(O)ccc4[C@H]3CC[C@]12C [Estradiol valerate] | 0.23
C[N+]1(C)CCC(OC(=O)C(O)(c2ccccc2)C2CCCC2)C1 (stereo not given) [Glycopyrrolate] | 0.07
CCCCCCCCCC(=O)NC1C(Oc2c3cc4cc2Oc2ccc(cc2Cl)C(OC2OC(CO)C(O)C(O)C2NC(C)=O)C2NC(=O)C(NC(=O)C4NC(=O)C4NC(=O)C(Cc5ccc(c(Cl)c5)O3)NC(=O)C(N)c3ccc(O)c(c3)Oc3cc(O)cc4c3)c3ccc(O)c(c3)-c3c(OC4OC(CO)C(O)C(O)C4O)cc(O)cc3C(C(=O)O)NC2=O)OC(CO)C(O)C1O (stereo not given) [Teicoplanin] | 0.97
C[C@]1(COc2ccc(N3CCC(Oc4ccc(OC(F)(F)F)cc4)CC3)cc2)Cn2cc([N+](=O)[O-])nc2O1 [Delamanid] | -0.38
CC[C@H](C)C[C@H](C)CCCCCCCCC(=O)N[C@H]1C[C@@H](O)[C@@H](NCCN)NC(=O)[C@@H]2[C@@H](O)CCN2C(=O)[C@H]([C@H](O)CCN)NC(=O)[C@H]([C@H](O)[C@@H](O)c2ccc(O)cc2)NC(=O)[C@@H]2C[C@@H](O)CN2C(=O)[C@H]([C@@H](C)O)NC1=O [Caspofungin Acetate] | -8.37
COc1cc2c(cc1OC)C(=O)C(CC1CCN(Cc3ccccc3)CC1)C2 (stereo not given) [Donepezil] | 1.61
CN1CCC(=C2c3ccccc3CCc3sccc32)CC1 [Pizotifen Malate] | 0.26
COc1cccc2c1C(=O)c1c(O)c3c(c(O)c1C2=O)C[C@@](O)(C(=O)CO)C[C@@H]3O[C@H]1C[C@H](N)[C@@H](O)[C@H](C)O1 [Epirubicin HCl] | -4.59
O=C(O)C1=C(CSc2nnnn2CS(=O)(=O)O)CS[C@@H]2[C@H](NC(=O)[C@H](O)c3ccccc3)C(=O)N12 [Cefonicid sodium] | -0.38
